# Measured values published in PubChem BioAssay (Tox21).
# Records with an inconclusive call do not appear. A call without a number means that no potency is given here. Calls of active or inactive are those of the source. Unless noted, the call rests on the fitted dose curve; in most records, active means well fitted curve in the direction sought with a large enough effect in the repeat runs; inconclusive means weak or mixed curves; inactive means no such curve, though single readings can be large; an effect the other way counts as inactive or inconclusive.
# Legend:
# [1] = qHTS assay to identify small molecule agonists of the estrogen related receptor (ERR) signaling pathway (AID 1224820)
# Procedure, shortened: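 After 6 h plating (2,000 cells/well) and 18 h compound treatment at 37 C, ERR cells were lysed with One-Glo and luminescence read after 30 min at room temperature.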
# [2] = tested on: estrogen-related receptor alpha (ERRalpha) with PGC-1alpha coactivator, human; assay: qHTS assay to identify small molecule antagonists of the estrogen related receptor signaling pathway with the pleiotropic PPARgamma coactivator (PGC) (AID 1224821; calls by dose curve; further: nearly all actives have a fitted effect of over 50% in size; further: potency means the concentration at half of the fitted maximal effect)
# Procedure, shortened: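 Luminescence from One-Glo luciferase reagent (30 min, room temperature) measured after 18 h compound treatment at 37 °C. Cells carry the PGC/ERR reporter and were seeded 6 h prior to dosing.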
# [3] = qHTS assay to identify small molecule antagonists of the estrogen related receptor signaling pathway with the pleiotropic PPARgamma coactivator (PGC) cell viability counter screen (AID 1224822; further: potency means the concentration at half of the fitted maximal effect;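 further: viability read after 17.5 h compound exposure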)
# Procedure, shortened: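 Cytotoxicity in the PGC/ERR cell line is assessed with CellTiter-Fluor, read as fluorescence intensity 30 min after reagent addition, following 17.5 h compound treatment at 37 C.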
# [4] = qHTS assay to identify small molecule agonists of the estrogen related receptor signaling pathway with the pleiotropic PPARgamma coactivator (PGC) (AID 1224823)
# Procedure, shortened: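 Luminescence from One-Glo reagent (30 min, room temperature) was read after 18 h compound treatment at 37 C of PGC/ERR cells plated 6 h beforehand; compounds delivered in DMSO by pin tool.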
# [5] = qHTS assay to identify small molecule antagonists of the estrogen related receptor (ERR) signaling pathway from Tox21 library - cell viability counter screen (AID 1224834); further: nearly all actives have a fitted effect of over 30% in size; further: potency means the concentration at half of the fitted maximal effect
# Procedure, shortened: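 Compounds in DMSO were pinned onto ERR cells that had been incubated for 6 h, and the plates were held at 37 C for 17.5 h. CellTiter-Fluor reagent was then added and fluorescence was measured after 30 min.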
# [6] = molecular target: Luciferin 4-monooxygenase (Photinus pyralis) (UniProt P08659); assay: qHTS assay to identify small molecule inhibitors of firefly luciferase (AID 1224835); further: series mostly up to about 120 µM; nearly all actives have a fitted effect of over 25% in size
# Procedure, shortened: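 Quantitative HTS format; KM concentrations of both substrates. Purified P. pyralis FLuc activity quantified from luminescence images.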
# [7] = qHTS assay to identify small molecule agonists of the constitutive androstane receptor (CAR) signaling pathway - cell viability counter screen (AID 1224836); further: nearly all actives have a fitted effect of over 45% in size; further: potency means the concentration at half of the fitted maximal effect
# Procedure, shortened: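 Counter screen multiplexed with the CAR reporter readout: HepG2 cells co-transfected with hCAR and the CYP2B6-2.2kb construct receive a 15-concentration compound series and 0.75 uM PK11195 (final), then CellTiter-Fluor fluorescence is read after 23 h.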
# [8] = qHTS assay to identify small molecule antagonists of the constitutive androstane receptor (CAR) signaling pathway - cell viability counter screen (AID 1224837); further: nearly all actives have a fitted effect of over 45% in size; further: potency means the concentration at half of the fitted maximal effect
# Procedure, shortened: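 Cells are seeded, rested 4 hr at 37 C/5% CO2, dosed with compound (15-point series) and 50 nM CITCO, incubated a further 23 hr, and then CellTiter-Fluor reagent is added before fluorescence is read. The line is HepG2 with stable hCAR and CYP2B6-2.2kb.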
# [9] = molecular target: Nuclear receptor subfamily 1 group I member 3 (Homo sapiens) (UniProt Q14994); assay: qHTS assay to identify small molecule antagonists of the constitutive androstane receptor (CAR) signaling pathway (AID 1224838);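 further: HepG2 cells stably expressing hCAR with CYP2B6 luciferase reporter stimulated by CITCO; nearly all actives have a fitted effect of over 40% in size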; further: potency means the concentration at half of the fitted maximal effect
# Procedure, shortened: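 Luminescence from a CYP2B6-2.2kb promoter reporter in hCAR-expressing HepG2 cells reflects CAR signaling. Cells received compounds at 15 concentrations and 50 nM CITCO (final), then incubated 24 h at 37 C/5% CO2.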
# [10] = molecular target: Nuclear receptor subfamily 1 group I member 3 (Homo sapiens) (UniProt Q14994); assay: qHTS assay to identify small molecule agonists of the constitutive androstane receptor (CAR) signaling pathway (AID 1224839); further: nearly all actives have a fitted effect of over 15% in size; further: potency means the concentration at half of the fitted maximal effect; on activation: series mostly up to about 92 µM
# Procedure, shortened: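 A 15-concentration quantitative screen uses HepG2 cells co-transfected stably with human CAR and CYP2B6-2.2kb reporter. Treatment lasts 24 h with 0.75 uM PK11195 final present; ONE-Glo luminescence is the signal.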
# [11] = qHTS assay to identify small molecule antagonists of the estrogen related receptor signaling pathway with the pleiotropic PPARgamma coactivator (PGC) from Tox21 10K library - cell viability counter screen (AID 1224840; active means well fitted cell-killing curve with a large enough effect in the repeat runs, not every such curve was filed as active; further: nearly all actives have a fitted effect of over 40% in size; further: potency means the concentration at half of the fitted maximal effect)
# Procedure, shortened: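 Cell viability is measured by CellTiter-Fluor fluorescence in PGC/ERR cells that receive compounds after a 6-hour attachment period and are then incubated 17.5 hours at 37 C.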
# [12] = qHTS assay to identify small molecule antagonists of the estrogen related receptor signaling pathway with the pleiotropic PPARgamma coactivator (PGC) from Tox21 10K library (AID 1224841; call rule not given here; further: actives are mostly falling curves and most rising ones were filed inactive; nearly all actives have a fitted effect of over 50% in size; further: potency means the concentration at half of the fitted maximal effect)
# Procedure, shortened: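 Cells stably carrying the PGC/ERR reporter, seeded at 2,000 per well, received pin-transferred compounds 6 h post-plating. Exposure lasted 18 h at 37 C. Signal: One-Glo luminescence.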
# [13] = qHTS assay to identify small molecule agonists of the estrogen related receptor signaling pathway with the pleiotropic PPARgamma coactivator (PGC) from Tox21 10K library (AID 1224842); further: nearly all actives have a fitted effect of over 15% in size
# Procedure, shortened: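 PGC/ERR reporter cells (NTP line) were seeded 2,000 per well, rested 6 h at 37 C/5% CO2, then pin-dosed with compounds in DMSO for 18 h at 37 C; luciferase read by One-Glo luminescence after 30 min at room temperature.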
# [14] = molecular target: Thyrotropin receptor (Homo sapiens) (UniProt P16473); assay: qHTS assay to identify small molecule agonists of the thyroid stimulating hormone receptor (TSHR) signaling pathway (AID 1224843; calls by dose curve; further: nearly all actives have a fitted effect of over 45% in size)
# Procedure, shortened: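 Compounds are titrated over 15 concentrations, in triplicate, onto TSHR-HEK293 cells seeded at 800/well. Plates sit 30 min at room temperature before cAMP-d2 and anti-cAMP cryptate are added; signal is read after a further hour.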
# [15] = qHTS assay to identify small molecule agonists of the hypoxia (HIF-1) signaling pathway - cell viability counter screen (AID 1224844; calls by dose curve; further: nearly all actives have a fitted effect of over 50% in size; further: potency means the concentration at half of the fitted maximal effect)
# Procedure, shortened: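 Viability counter screen: HRE-bla ME-180 cells plated 5 hrs before compound addition, treated 17 hrs at 37C and 5% CO2, then CellTiter-Glo added after the FRET reporter read; luminescence after 30 min.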
# [16] = qHTS assay to identify small molecule agonists of H2AX (AID 1224845; active means well fitted activation curve with a large enough effect in the signal ratio in the repeat runs, not every such curve was filed as active; the % refers to the signal ratio)
# Procedure, shortened: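 Wild-type CHO-K1 cells plated overnight, then exposed 3 hr at 37C to compounds at 15 concentrations (0.76% DMSO). Lysed, then HTRF anti-pH2AX(S139)-cryptate/anti-H2AX-d2 detection after 24 hr at room temperature; emissions 665 and 620 nm.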
# [17] = qHTS assay to identify small molecule agonists of the hypoxia (HIF-1) signaling pathway (AID 1224846; active means well fitted activation curve with a large enough effect in the signal ratio in the repeat runs, not every such curve was filed as active; the % refers to the signal ratio)
# Procedure, shortened: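 Agonist mode reporter screen. ME-180 cells stably expressing bla under HRE control received test compounds in DMSO for 17 hrs (37C, 5% CO2), and beta-lactamase activity was then detected with the CCF4-AM FRET substrate.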
# Sequence of Luciferin 4-monooxygenase (Photinus pyralis) (P08659 whole entry, looked up): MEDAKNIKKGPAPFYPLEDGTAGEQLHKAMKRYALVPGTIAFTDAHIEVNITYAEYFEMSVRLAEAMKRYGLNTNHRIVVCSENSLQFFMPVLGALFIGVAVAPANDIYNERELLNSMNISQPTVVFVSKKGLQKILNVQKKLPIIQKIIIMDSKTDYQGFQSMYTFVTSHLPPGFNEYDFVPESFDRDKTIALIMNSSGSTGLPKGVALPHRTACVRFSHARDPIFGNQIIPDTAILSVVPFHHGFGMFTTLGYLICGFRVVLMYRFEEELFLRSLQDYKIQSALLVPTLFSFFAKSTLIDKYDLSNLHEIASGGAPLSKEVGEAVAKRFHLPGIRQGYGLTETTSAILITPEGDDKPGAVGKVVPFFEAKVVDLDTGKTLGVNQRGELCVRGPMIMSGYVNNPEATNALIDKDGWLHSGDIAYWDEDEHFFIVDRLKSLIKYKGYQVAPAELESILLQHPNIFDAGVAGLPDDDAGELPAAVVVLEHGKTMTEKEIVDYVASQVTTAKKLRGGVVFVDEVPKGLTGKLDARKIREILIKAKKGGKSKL
# Sequence of Nuclear receptor subfamily 1 group I member 3 (Homo sapiens) (Q14994 whole entry, looked up): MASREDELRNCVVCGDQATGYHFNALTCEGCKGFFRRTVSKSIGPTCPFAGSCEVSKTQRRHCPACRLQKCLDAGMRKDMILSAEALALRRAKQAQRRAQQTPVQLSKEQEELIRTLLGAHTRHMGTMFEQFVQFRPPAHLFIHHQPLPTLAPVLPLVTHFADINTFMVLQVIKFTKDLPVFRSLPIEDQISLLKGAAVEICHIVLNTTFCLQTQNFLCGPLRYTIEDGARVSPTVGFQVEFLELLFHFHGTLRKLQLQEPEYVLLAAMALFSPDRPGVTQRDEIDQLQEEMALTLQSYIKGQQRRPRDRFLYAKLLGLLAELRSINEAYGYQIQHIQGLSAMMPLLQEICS
# Sequence of Thyrotropin receptor (Homo sapiens) (P16473 whole entry, looked up): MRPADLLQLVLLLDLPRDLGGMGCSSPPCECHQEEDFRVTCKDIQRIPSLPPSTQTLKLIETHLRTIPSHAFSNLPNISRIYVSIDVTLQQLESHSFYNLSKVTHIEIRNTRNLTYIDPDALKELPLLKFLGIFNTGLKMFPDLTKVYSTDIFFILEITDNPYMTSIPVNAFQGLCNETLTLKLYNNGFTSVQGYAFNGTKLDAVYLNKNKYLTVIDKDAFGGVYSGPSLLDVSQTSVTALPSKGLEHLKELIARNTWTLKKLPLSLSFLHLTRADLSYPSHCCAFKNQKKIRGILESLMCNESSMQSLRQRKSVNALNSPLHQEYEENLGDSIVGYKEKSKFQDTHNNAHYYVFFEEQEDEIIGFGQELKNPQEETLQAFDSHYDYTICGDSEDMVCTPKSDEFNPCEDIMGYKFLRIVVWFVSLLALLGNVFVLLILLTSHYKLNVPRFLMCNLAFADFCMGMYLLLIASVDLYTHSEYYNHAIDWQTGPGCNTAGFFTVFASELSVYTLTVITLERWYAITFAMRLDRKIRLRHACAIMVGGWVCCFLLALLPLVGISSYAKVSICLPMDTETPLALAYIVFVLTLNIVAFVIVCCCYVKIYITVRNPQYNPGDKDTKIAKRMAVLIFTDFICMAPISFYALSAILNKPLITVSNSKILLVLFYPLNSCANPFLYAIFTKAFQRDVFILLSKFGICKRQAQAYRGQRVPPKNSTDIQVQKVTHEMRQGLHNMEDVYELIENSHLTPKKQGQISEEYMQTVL
compound,measurement,setting,value
Oc1cc2c(cc1O)CN(C(=S)NCCc1ccc(Cl)cc1)CCC2,Potency,[1],inactive
same,Potency,[2],inactive
same,Potency,[3],inactive
same,Potency,[4],inactive
COc1ccccc1N1CCN(CCCCNC(=O)c2ccc3ccccc3c2)CC1,Potency,[1],inactive
same,Potency,[4],inactive
CC(C)C(=O)C(C)C,Potency,[5],inactive
same,Potency,[6],inactive
same,Potency,[7],inactive
same,Potency,[8],inactive
same,Potency,[9],inactive
same,Potency,[10],inactive
same,Potency,[11],inactive
same,Potency,[12],inactive
same,Potency,[13],inactive
same,Potency,[14],inactive
same,Potency,[15],inactive
same,Potency,[16],inactive
CC(=O)SC1CC2=CC(=O)CC[C@]2(C)C2CC[C@@]3(C)C(CC[C@@]34CCC(=O)O4)C12 (some centres not stated),Potency,[3],inactive
COC(=O)C1=C(C)NC(C)=C([N+](=O)[O-])C1c1ccccc1C(F)(F)F (configuration not stated),Potency,[1],inactive
same,Potency,[4],inactive
CC1(C)[C@H]2CC[C@]1(C)C(=O)C2,Potency,[5],inactive
same,Potency,[6],inactive
same,Potency,[7],inactive
same,Potency,[8],inactive
same,Potency,[9],inactive
same,Potency,[10],inactive
same,Potency,[11],inactive
same,Potency,[12],inactive
same,Potency,[13],inactive
same,Potency,[14],inactive
same,Potency,[15],inactive
same,Potency,[16],inactive
same,Potency,[17],inactive
CCN(CC)CC#CCOC(=O)C(O)(c1ccccc1)C1CCCCC1 (configuration not stated),Potency,[1],inactive
same,Potency,[4],inactive
O=c1cc(N2CCOCC2)oc2c(-c3ccccc3)cccc12,Potency,[1],inactive
same,Potency,[3],inactive
same,Potency,[4],inactive
CN1CCCC1CCOC(C)(c1ccccc1)c1ccc(Cl)cc1 (configuration not stated),Potency,[1],inactive
same,Potency,[2],inactive
same,Potency,[4],inactive
CN1CCN(CCCN2c3ccccc3Sc3ccc(Cl)cc32)CC1,Potency,[3],27.6 µM (active)
same,Potency,[5],29.8 µM (active)
same,Potency,[6],inactive
same,Potency,[7],inactive
same,Potency,[9],inactive
same,Potency,[10],inactive
same,Potency,[14],inactive
same,Potency,[15],21.3 µM (active)
NS(=O)(=O)C#Cc1ccccc1,Potency,[1],inactive
same,Potency,[4],inactive
Nc1c(S(=O)(=O)O)cc(Nc2ccc(Nc3nc(Cl)nc(Nc4ccc(S(=O)(=O)O)cc4)n3)c(S(=O)(=O)O)c2)c2c1C(=O)c1ccccc1C2=O,Potency,[1],inactive
same,Potency,[2],18.8 µM (active)
same,Potency,[4],inactive
Cc1cc(Br)ccc1NC(=O)CCl,Potency,[5],19.3 µM (active)
same,Potency,[6],inactive
same,Potency,[7],48.6 µM (active)
same,Potency,[8],54.5 µM (active)
same,Potency,[9],68.6 µM (active)
same,Potency,[10],inactive
same,Potency,[11],15.4 µM (active)
same,Potency,[12],6.11 µM (active)
same,Potency,[13],inactive
same,Potency,[14],inactive
same,Potency,[15],21.9 µM (active)
Nc1nc(N)c(N=O)c(OCC2CCCCC2)n1,Potency,[1],inactive
same,Potency,[2],inactive
same,Potency,[4],inactive
CC1=C(C(=O)O)N2C(=O)[C@@H](NC(=O)C(N)C3=CCC=CC3)[C@H]2SC1 (some centres not stated),Potency,[3],inactive
O=[N+]([O-])c1ccc2c(c1)S(=O)(=O)C=C2,Potency,[1],inactive
same,Potency,[3],11.4 µM (active)
O=C1CCC/C=C\CCCCCCCCCC1,Potency,[5],inactive
same,Potency,[6],inactive
same,Potency,[7],inactive
same,Potency,[8],inactive
same,Potency,[9],inactive
same,Potency,[10],27.3 µM (active)
same,Potency,[11],inactive
c1ccc(-c2ccccc2-c2ccccc2)cc1,Potency,[5],inactive
same,Potency,[6],inactive
same,Potency,[7],inactive
same,Potency,[8],inactive
same,Potency,[9],inactive
same,Potency,[10],27.3 µM (active)
same,Potency,[11],inactive
COc1ccc(/C=C/c2nc(NCCCN(C)C)c3ccccc3n2)cc1,Potency,[1],inactive
same,Potency,[2],23.7 µM (active)
same,Potency,[4],inactive
O=c1oc(Cl)c(Cl)c2ccccc12,Potency,[1],inactive
same,Potency,[4],inactive
CN1CCN(CCCN2c3ccccc3Sc3ccc(C(F)(F)F)cc32)CC1,Potency,[1],inactive
same,Potency,[2],inactive
same,Potency,[5],29.8 µM (active)
same,Potency,[6],inactive
same,Potency,[7],inactive
same,Potency,[8],inactive
same,Potency,[9],inactive
same,Potency,[10],inactive
same,Potency,[11],29.8 µM (active)
same,Potency,[12],29.8 µM (active)
same,Potency,[13],inactive
same,Potency,[14],inactive
same,Potency,[15],16.9 µM (active)
same,Potency,[16],inactive
COc1cccc2c1[C@@H]1CN(CCCCn3c(=O)[nH]c4c(sc5ncc(-c6ccccc6)nc54)c3=O)C[C@@H]1CO2,Potency,[1],inactive
same,Potency,[2],inactive
same,Potency,[4],inactive
N=C(N)c1ccc(N)cc1,Potency,[1],inactive
same,Potency,[3],inactive
same,Potency,[4],inactive
CCCCCN=C(N)N/N=C/c1c[nH]c2ccc(OC)cc12,Potency,[5],26.6 µM (active)
same,Potency,[6],inactive
same,Potency,[7],21.1 µM (active)
same,Potency,[8],18.8 µM (active)
same,Potency,[9],16.8 µM (active)
same,Potency,[10],inactive
same,Potency,[11],21.1 µM (active)
same,Potency,[13],inactive
CCOC(=O)N1CCN(/[N+]([O-])=N/Oc2ccc([N+](=O)[O-])cc2[N+](=O)[O-])CC1,Potency,[1],inactive
same,Potency,[3],13.9 µM (active)
same,Potency,[4],inactive
